# Screening results (PubChem BioAssay)
# The sample as a whole holds a higher share of hits than the screen did.
# VHR inh color: VHR1 (DUSP3) phosphatase inhibition. P51452. recombinant VHR phosphatase, colorimetric substrate read-out. inhibition, % at 20 µM. actives 0.7% (n = 50,000). AID 1992; in the data active = inhibition above about 60%
# Target sequence (P51452 whole entry, looked up): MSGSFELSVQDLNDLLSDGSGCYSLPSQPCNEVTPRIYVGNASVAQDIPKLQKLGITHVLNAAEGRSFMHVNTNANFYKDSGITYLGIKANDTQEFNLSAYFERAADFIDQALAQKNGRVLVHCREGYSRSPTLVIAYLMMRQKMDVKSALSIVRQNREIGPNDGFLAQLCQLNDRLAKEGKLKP
# Starred values were filed as active, the others as inactive.
SMILES,VHR inh color
COc1ccc(OCC(=O)Nc2sc3c(c2C(N)=O)CCCC3)cc1,-20
O=C(Nc1ccc(Cl)cc1)c1ccc(-c2cccc(Cl)c2)o1,22
COC(=O)c1c(NC(=O)C(C)C)sc2c1CCCCC2,-20
CCC1=NN2C(=N)/C(=C/c3ccc(OCCOc4cccc(OC)c4)c(OC)c3)C(=O)N=C2S1,-11
CCCN(CCC)C(=O)c1c(NC(=O)c2cccs2)sc2c1CCCCC2,-14
O=C1NC(=S)N(c2cccc(Cl)c2)C(=O)/C1=C\C=C\c1ccccc1[N+](=O)[O-],88*
Cc1nc2cc(N=Cc3c[nH]c4ccccc34)ccc2n1C,6
N#CC1=C(SCc2ccccc2)NC(=O)C(C#N)C12CCCCC2 (centres undefined),-9
S=c1[nH]nc(NNc2ccccc2)n1Nc1ccccc1,-18
COc1ccc(C(NC(=O)/C=C\c2cccc([N+](=O)[O-])c2)c2ccc(OC)c(OC)c2)cc1OC,4
CCOC(=O)c1sc(N/N=C/c2cccc(O)c2)nc1C,97*
N#CC(C#N)=C1C(Cl)=C(Cl)c2ccccc21,66*
COc1cc([N+](=O)[O-])ccc1NC(=O)c1ccccc1,-39
CCCCOC(=O)c1ccc(N2CCCCC2)cc1,-3
CC(=O)Nc1cc(-c2ccc(Cl)cc2)nn1-c1ccccc1,4
COC(=O)c1ccccc1NCn1nc(-c2ccc(Cl)cc2Cl)oc1=S,8
CCOc1ccc(Nc2nc(-c3sc(NC(=O)CC)nc3C)cs2)cc1,4
CCOC(=O)c1c(NC(=O)c2cccc(OC)c2)sc(C(=O)Nc2ccccc2F)c1C,115*
COc1ccc(C(=O)Nc2ccc(S(=O)(=O)Nc3cc(C)on3)cc2)c(OC)c1,110*
O=C(/C=C/c1ccco1)Nc1ccc(O)c(-c2nc3ccccc3o2)c1,18
CCN1C(=O)/C(=C\c2cccc(OS(=O)(=O)c3ccc(C)cc3)c2)SC1=S,-3
COc1cc(Br)c(/C=C2\C(=O)NC(=O)N(c3cc(C)cc(C)c3)C2=O)cc1OC,2
Cc1ccc(N=C2NC(=O)/C(=C/c3cccc(O)c3)S2)cc1Cl,12
CCOc1cc(/C=C/c2[nH]c(=O)[nH]c(=O)c2[N+](=O)[O-])ccc1O,-16
CN1C(=O)C(=Cc2cn(Cc3ccc(F)cc3)c3ccccc23)C(=O)N(C)C1=O,5
SMILES,VHR inh color
O=C(COc1ccc(Cl)cc1Br)NNC(=O)c1cccs1,-10
COc1ccc2ccccc2c1/C=C1/C(=O)NC(=O)N(c2cccc(Br)c2)C1=O,101*
CCOc1ccccc1N(CC(=O)NC1CCCC1)S(=O)(=O)c1ccccc1,-5
CCC1=NN2C(=N)/C(=C/c3ccc(OCc4ccc(Br)cc4)c(OC)c3)C(=O)N=C2S1,6
COc1ccccc1OCCOc1c(Cl)cc(/C=N/n2cnnc2)cc1OC,2
O=C(N/N=C/c1ccc(/C=N/NC(=O)c2ccc(Br)cc2)cc1)c1ccc(Br)cc1,-2
COc1ccc(C(=O)N2CCN(Cc3ccc(OC)c(OC)c3OC)CC2)cc1OC,7
Clc1ccc(CN2CCN(/N=C\c3ccc(OCc4ccccc4)cc3)CC2)cc1,5
COc1ccc(/C=C2\SC(=O)N(CCC(=O)Nc3cccc(C)c3)C2=O)cc1OC,80*
COc1ccc(C2/C(=C(\O)c3ccc(F)cc3)C(=O)C(=O)N2CCCCCC(=O)O)c(OC)c1 (centres undefined),5
COC(=O)c1ccc(/C=C/C(=O)c2ccc(Cl)cc2)cc1,5
CCCC1=NN2C(=N)/C(=C/c3ccc(OCc4ccc(F)cc4)c(OCC)c3)C(=O)N=C2S1,100*
Cc1cc(OCC(=O)Nc2nc(-c3ccccc3)cs2)ccc1Cl,82*
CCOc1cc(/C=C2/N=C(c3ccc(NC(C)=O)cc3)OC2=O)ccc1OCc1ccccc1,86*
Cc1ccc(/C=N/NC(=O)C(C)Nc2cccc3ccccc23)o1 (centres undefined),-52
CCOc1ccccc1/C=N/NC(=O)CSc1nc2ccccc2n1Cc1ccccc1,8
O=C(O)C(Cc1ccccc1)N1C(=O)/C(=C/C(Cl)=C/c2ccc([N+](=O)[O-])cc2)SC1=S (centres undefined),-25
O=C(Nc1ccc(Br)cc1)C1C(c2ccccc2)=C1c1ccccc1,-11
COC(=O)C1=C(C)N(C)C(=O)NC1c1ccc([N+](=O)[O-])s1 (centres undefined),-7
CCC1=NN2C(=N)/C(=C/c3ccc(-c4cccc([N+](=O)[O-])c4)o3)C(=O)N=C2S1,0
CC1=C(C(=O)OC(C)C)C(c2ccc(F)c(Br)c2)CC(=O)N1 (centres undefined),118*
CC1(C)CC(=O)C2=C(C1)Nc1ccccc1NC2c1coc2ccccc2c1=O (centres undefined),3
COc1ccccc1N(CC(=O)NCCOc1ccc(Cl)cc1)S(=O)(=O)c1ccccc1,-10
CC1=C(C(=O)OC(C)C)C(c2ccccc2Br)CC(=O)N1 (centres undefined),102*
CCN1C(=O)/C(=C\c2ccc(-c3ccccc3Cl)o2)SC1=S,-3
SMILES,VHR inh color
O=C(Cc1ccccc1)NC(CCC(=O)OCc1ccccc1)C(=O)NCCO (centres undefined),1
C=CCN1C(=O)/C(=C\c2ccc(O)c(OCC)c2)C(=O)NC1=S,8
COc1ccc(N2C(=O)/C(=C/c3cc(C)n(-c4ccccc4)c3C)C(=O)NC2=S)cc1,89
Cc1cc(C(=O)N/N=C/c2c(Cl)cccc2Cl)n[nH]1,1
CCn1c2ccccc2c2cc(/C=N\NC(=O)c3cccc(C)c3)ccc21,-1
COc1ccc(Br)cc1C(=O)Nc1cc2nn(-c3ccc(C)cc3)nc2cc1C,3
Cc1cc(-c2ccc(/C=c3\sc4nc5ccccc5n4c3=O)o2)c(C)c([N+](=O)[O-])c1,-20
CC(C)C1=NN2C(=N)/C(=C/c3ccc(-c4ccc([N+](=O)[O-])cc4)o3)C(=O)N=C2S1,-4
COc1cc(OC)cc(C(=O)N2CCN(c3ccc([N+](=O)[O-])cc3Cl)CC2)c1,18
O=C1CC(c2ccc(F)c(Br)c2)c2ccc3ccccc3c2N1 (centres undefined),-8
COc1ccc(/C=C2\SC(=S)N(CCCC(=O)Nc3ccccc3)C2=O)cc1,-23
Nc1nc(SCc2ccc(Cl)cc2)nc2sc3c(c12)CCN(Cc1ccccc1)C3,4
CCOC(=O)C1=NNC2C(=O)N(c3cccc(Br)c3)C(=O)C12 (centres undefined),-20
CCOC(=O)c1[nH]nc2c1C(=O)N(c1ccc(Br)cc1)C2=O,98*
N#Cc1c(-c2ccc(F)cc2)c(C#N)c2nc3ccccc3n2c1N,-13
COc1cc(C2CC(=O)Nc3c2ccc2ccccc32)cc(OC)c1OC(C)=O (centres undefined),2
O=C1C(Cl)=CC(=NS(=O)(=O)c2ccccc2)C=C1Br,72*
Cc1ccc(-c2nc3ccccc3o2)cc1NC(=O)/C=C/c1cccc([N+](=O)[O-])c1,0
CCOc1ccccc1-n1c(O)c(C=C2C=CC=N2)c(=O)[nH]c1=O,8
Cc1nc2ncccn2c1-c1csc(Nc2cccc(O)c2)n1,61
COc1ccc(C2CC(=O)Nc3c2cc(Br)c2ccccc32)c(OC)c1 (centres undefined),112*
COCCOC(=O)c1ccc(NC(=O)c2ccccc2CCc2ccccc2)cc1,-15
Cc1ccc(OCC(=O)O/N=C(\N)c2ccccn2)c(C)c1,-1
Cc1cc(=O)oc2cc(OC/C(=N\O)c3ccc(Cl)cc3)c(Cl)cc12,106*
CCC(=O)N1c2ccccc2NC2=C(C(=O)CC(c3ccccc3)C2)C1c1cccc([N+](=O)[O-])c1 (centres undefined),-8
Cc1c(Cl)c(C(F)(F)F)nn1CC(=O)N1CCN(c2ccc(F)cc2)CC1,-6
COc1ccc(N2C(=O)NC(=O)/C(=C/c3ccc(-c4ccc(C(=O)O)cc4)o3)C2=O)cc1,46
C=CCn1c(CCCN2C(=O)c3cccc4cccc(c34)C2=O)nnc1SCC(=O)O,17
COc1ccccc1C1Nc2ccc(C(=O)c3ccccc3)cc2NC2=C1C(=O)CCC2 (centres undefined),-6
